Compound activity deposited in PubChem by National Center for Advancing Translational Sciences (NCATS).
KCNH2 WT inh: qHTS for Inhibitors of KCHN2 3.1: Wildtype qHTS. Voltage-gated inwardly rectifying potassium channel KCNH2 (Homo sapiens), Q12809. U2OS, BacMam KCNH2, thallium flux FluxOr; hits give low values. activity change, % at 1.84 µM. actives 0.37% (n = 340,000). AID 720551, 2013;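 active = maximum activity change below -70%; inconclusive = maximum activity change between -70% and -50%; inactive = maximum activity change above -50%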
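U2OS cells transduced with wild-type KCNH2 virus are loaded with FluxOr dye for 45 min, and thallium flux is measured in kinetic reads before and after stimulation buffer. Rate constants are normalized to DMSO controls.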
KCNH2 3.1 inh: qHTS for Inhibitors of KCHN2 3.1: Mutant qHTS; activity change, % (tested at about 1.8 µM); AID 720553, 2013; Potassium voltage-gated channel subfamily H member 2, brain isoform KCNH2 3.1 (human); U2OS KCNH2 3.1, thallium flux FluxOr; hits give low values; actives 0.95% (n = 340,000);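 active = maximum activity change below -70%; inconclusive = maximum activity change from -70% to -50%; inactive = maximum activity change above -50%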;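 note: thallium influx rate constant from kinetic fluorescence after stimulation buffer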
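Virally transduced U2OS (3.1 isoform, 4 h infection in dark at RT) → overnight 37 C → FluxOr + Red40 in HBSS/HEPES, 45 min → stimulation buffer, 2 min kinetic read → rate constant vs DMSO controls.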
RXFP1 antagonist: qHTS Assay for Antagonists of the Relaxin Receptor RXFP1 | Relaxin receptor 1 (Homo sapiens), Q9HBX9 | HEK293-RXFP1, relaxin-stimulated cAMP HTRF, 30 min; hits give low values | activity change, negative = inhibition, % at 57.5 µM | actives 0.59% (n = 350,000) | AID 1259400, 2018;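 active = activity change of -60% or lower, but not beyond a set lower limit; inconclusive = change between -60% and -40%, or beyond the set limit; inactive = change above -40%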
Target sequence (Q9HBX9 whole entry, looked up): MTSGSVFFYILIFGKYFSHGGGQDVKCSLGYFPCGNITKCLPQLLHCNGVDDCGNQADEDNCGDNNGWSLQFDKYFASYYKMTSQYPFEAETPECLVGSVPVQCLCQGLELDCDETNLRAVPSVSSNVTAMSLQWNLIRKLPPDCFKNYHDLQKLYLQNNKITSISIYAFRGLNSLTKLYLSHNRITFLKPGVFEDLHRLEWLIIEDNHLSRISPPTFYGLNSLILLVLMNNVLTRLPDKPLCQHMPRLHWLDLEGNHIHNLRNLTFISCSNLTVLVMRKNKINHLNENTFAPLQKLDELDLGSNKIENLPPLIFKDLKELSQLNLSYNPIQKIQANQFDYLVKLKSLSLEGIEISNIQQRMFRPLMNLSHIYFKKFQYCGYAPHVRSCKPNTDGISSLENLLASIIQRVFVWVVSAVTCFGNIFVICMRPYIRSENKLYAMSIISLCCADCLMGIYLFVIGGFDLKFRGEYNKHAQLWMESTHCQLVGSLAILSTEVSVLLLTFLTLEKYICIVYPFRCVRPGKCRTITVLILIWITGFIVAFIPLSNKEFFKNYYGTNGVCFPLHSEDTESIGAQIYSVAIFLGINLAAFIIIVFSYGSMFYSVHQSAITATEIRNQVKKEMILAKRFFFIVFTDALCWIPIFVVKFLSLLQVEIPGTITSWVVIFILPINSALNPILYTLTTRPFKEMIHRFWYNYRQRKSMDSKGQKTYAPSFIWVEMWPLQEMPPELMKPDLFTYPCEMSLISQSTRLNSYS
RXFP1 agonist: qHTS Assay for Agonists of the Relaxin Receptor RXFP1; actives 0.3% (n = 370,000); AID 2676, 2010; Relaxin receptor 1 (Homo sapiens), Q9HBX9; Potency, µM (titrated, usually from 57.5 µM), for the others: at the top dose activation, usual class: activators; HEK293T-RXFP1 cAMP TR-FRET, 30 min; response scale: percent of porcine relaxin response, buffer zero; active = well fitted activation curve with a large enough effect; inconclusive = small, poorly fitted or top-dose-only effect; note: potency is the fitted concentration of half-maximal effect; nearly all actives have a fitted effect of over 60% in size
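HEK293T cells stably expressing RXFP1 were pretreated with the PDE4 inhibitor Ro 20174, exposed to compounds for 30 min at 37C, lysed, and cAMP was read by TR-FRET. Data normalized to buffer (basal) and 29 nM porcine relaxin (100%).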
pAkt inh: HTS Assay for Inhibitors of Akt Phophorylation: Primary Screen | activity change, % for hits at 50 µM | actives 0.32% (n = 360,000) | Neuro2A IGF-stimulated pAkt S473 HTRF, 20 min; hits give low values; in the data active = activity change below about -80%; inconclusive = mostly about -51% to -80%
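Neuro2A cells in DMEM with 0.5% FBS, overnight at 37 deg C, given compound at single 50 µM final, then IGF (6 nM final) for 20 min at 37 deg C. Lysed; phospho-Akt Ser473 by HTRF after 24 h, 665/615 ratio.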
* hit, by the source's call; i = inactive; ? = inconclusive; / = not tested or not shown. This is a sample that favours compounds with a hit; in the whole collection about 1.7% have one here. % is set by controls: 0 for no effect and ±100 for the full control effect.

SMILES	KCNH2 WT inh	KCNH2 3.1 inh	RXFP1 antagonist	RXFP1 agonist	pAkt inh
O=[N+]([O-])c1cc(/C=N\Nc2nc(-c3ccccc3)cs2)ccc1O	-14	4	-65*	3%	i
O=C(NCCCN1CCc2ccccc2C1)Nc1ccc(Cl)cc1	-6	-87*	9	-4%	/
COc1ccc(-c2c(-c3ccccc3OC)sc3ccccc23)cc1OC	-20	11	/	3%	i
CC(C(=O)NCc1cccs1)n1cccc1 (stereo not drawn)	-8	-6	-4	3%	i
C/C(=N\NC(=O)c1nnn(-c2nonc2N)c1CN(C)c1ccccc1)c1ccc(O)cc1	-10	-19	2	0%	i
CCn1c2ccccc2c2cc(NC(=O)COC(=O)c3cccc(S(=O)(=O)NC)c3)ccc21	-1	2	7	2%	i
Cn1cc(CNCc2cnc3ccccn23)c(-c2ccc(Oc3ccccc3)cc2)n1	i	-207*	6	1%	i
CCOC(=O)C(CC)Sc1ccc2nnc(-c3cccnc3)n2n1 (stereo not drawn)	1	-5	0	18µM*	i
COc1ccc(CNC(=O)C(c2cccc(C)c2)N(C(=O)c2csnn2)C2CC2)cc1 (stereo not drawn)	-2	-9	-2	0%	i
COc1ccc(N2CCN(S(=O)(=O)c3ccc(OC)c(C(=O)N4CCCC4)c3)CC2)cc1	1	7	-6	0%	i
COc1ccc(NC(=O)CN(C)S(=O)(=O)c2ccc(C)cc2)c([N+](=O)[O-])c1	-122*	-2	1	1%	i
CC(=O)NNC(=O)c1sc(=S)n(C)c1C	0	13	-2	0%	i
CSc1ccc(/C=N/NC(=O)c2ccc3nc[nH]c3c2)cc1	9	17	-1	/	i
COc1ccc(C)cc1NC(=O)CSc1nnc(CC(=O)Nc2cccc(C(F)(F)F)c2)n1C	5	-18	11	-1%	i
COc1ccc(CC2(CO)CCN(Cc3cccc4nccnc34)CC2)cc1	1	-30	-2	2%	i
CCOC(=O)Nc1ccc2c(c1)N(C(=O)CCN1CCN(C)CC1)c1ccccc1S2	2	6	-6	-2%	i
O=C(CN1C(=O)COc2ccccc21)N1CCc2ccccc21	-4	-4	-14	2%	-107%*
O=C(Nc1nc2n(n1)C(c1ccccc1)C=C(c1ccccc1)N2)c1ccc(Cl)c([N+](=O)[O-])c1 (stereo not drawn)	/	/	-36	0%	/
COc1cccc(C(=O)OC2CCCN(C)C2)c1 (stereo not drawn)	-12	/	-12	-1%	i
Cc1ccc(/C(O)=C2\C(=O)C(=O)N(CC(C)O)C2c2cccc(F)c2)cc1 (stereo not drawn)	-5	-4	21	15%	-113%*
O=C(Nc1cccc(-c2cccc(F)c2)c1)C1CCN(CC2CCOC2)CC1 (stereo not drawn)	-44	-79*	-19	0%	i
COC(=O)c1ccc(CNC(=O)CSc2nnc(COc3ccccc3)n2C)o1	3	-3	-1	2%	-110%*
CN(CC(=O)Nc1ccccc1Cl)C(=O)COC(=O)Cc1c(F)cccc1Cl	-7	10	-7	13µM*	i
CC(/C=N/NC(=O)CN1CCN(Cc2ccc(Cl)cc2)CC1)=C\c1ccco1	-29	-74*	6	2%	i
O=[N+]([O-])c1ccc(C=NNC(=S)Nc2ccc(F)cc2)cc1	-4	-20	-21	/	i
SMILES	KCNH2 WT inh	KCNH2 3.1 inh	RXFP1 antagonist	RXFP1 agonist	pAkt inh
Cc1ccc2c(C)c(C(=O)NCCN3CCCC(O)C3)oc2c1C (stereo not drawn)	-3	3	-112*	2%	/
CCC(=O)Nc1cc(C(=O)O)ccc1Sc1ccccc1	0	-116*	5	0%	i
Nc1nnnn1/N=C/c1ccco1	-27	-7	11	2%	-130%*
Cc1ccc(-c2csc(NC(=S)NC(=O)/C=C/c3ccco3)n2)cc1	-12	-2	-16	0%	/
O=C(NCCc1ccccc1)c1ccc(-c2ccccc2C(F)(F)F)o1	1	-214*	/	3%	i
CC(C)CC1C(=O)N(Cc2cn(Cc3ccco3)nn2)CCS(=O)(=O)N1Cc1ccc(-c2cccc(N(C)C)c2)cc1 (stereo not drawn)	-44	-16	5	/	i
CN(C)CCN(C(=O)/C=C/c1cccs1)c1nc2ccc(Br)cc2s1	-10	-73*	1	-1%	i
CCc1ccc2nc(N(CCCN(C)C)C(=O)c3ccc(C(=O)c4ccccc4)cc3)sc2c1	0	-89*	-13	1%	i
O=c1ccc2cc(S(=O)(=O)N3CCN(c4ccc(Cl)cc4)CC3)ccc2o1	13	-29	7	1%	i
N#CC(=C1N=c2ccccc2=N1)c1c(O)[nH]c2ccccc12	/	/	/	0%	/
CC(Oc1ccccc1)c1ccnc2nc(N3CCOCC3)nn12 (stereo not drawn)	i	-12	2	5%	i
CCCC(CC)Sc1nc2c([nH]1)c(=S)n(C)c(=O)n2C (stereo not drawn)	-92*	-14	-19	/	i
O=C(NCCCn1ccnc1)/C(=C\c1ccc(Br)cc1)NC(=O)c1ccccc1F	-129*	-111*	-8	-1%	i
Cc1cc([N+](=O)[O-])nn1CC(=O)N1CCc2ccccc2C1	1	2	-2	-1%	i
O=C(CC(c1ccco1)S(=O)(=O)c1ccccc1)c1ccccc1 (stereo not drawn)	-2	-27	-19	-1%	i
Cn1c(=O)c(C(=O)NNC(=O)c2ccccc2Cl)c(O)c2ccccc21	-6	-28	-66*	2%	i
Cc1cc(O)c(C(=O)/C=C/c2cccc([N+](=O)[O-])c2)c(=O)o1	-3	-9	-33	0%	i
COc1cc(C(=O)Nc2cccc(-c3nc4cc(C)ccc4o3)c2C)cc(OC)c1OC	5	3	-14	7%	-105%*
COc1cc(OC)cc(-c2nc3ccccc3c(=O)o2)c1	-26	0	-24	-2%	-99%*
O=C(NCCCn1ccnc1)c1ccc(F)cc1	-7	1	0	1%	i
